Test results published in PubChem BioAssay (NCI).
About 83,000 compounds went through this panel and 20% of them were active in at least one assay; those are over-represented in the sample as a whole.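 96-well plates, one dose, 48 hours. Percent growth reported; active if below 10.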 Values without a mark were called inactive. The source made the active and inactive calls.

Key:
Test in all cases: NCI-60 one-dose screen, 48 h (100 = growth as untreated, 0 = no growth, -100 = all killed)
Conditions in all cases: 10 µM unless noted
[1] = test system: DU-145 prostate
[2] = test system: K-562 leukemia
[3] = test system: MALME-3M melanoma
[4] = test system: MDA-MB-231 breast
[5] = test system: RXF 393 renal
[6] = test system: SF-268 CNS
[7] = test system: SF-295 CNS
[8] = test system: SF-539 CNS
[9] = test system: UACC-257 melanoma
[10] = test system: M14 melanoma

SMILES | growth [1] | growth [2] | growth [3] | growth [4] | growth [5] | growth [6] | growth [7] | growth [8] | growth [9] | growth [10]
Cc1nc2ncccc2nc1Nc1ccc(S(=O)(=O)Nc2ccccn2)cc1 | 105% | 106% | 107% | 89.1% | 109% | 98.4% | 104% | 97.5% | 107% | 97.5%
C=C1CCC2C(C)(CO)C(O)CCC2(C)C1C/C=C1/C(=O)OCC1O/C=C/c1ccccc1 (stereo not given) | 82.8% | 22.9% | 105% | 95.6% | 81.2% | 96.7% | 92.7% | 96.9% | 83.6% | 86.1%
CN(C[C@H]1Cc2c(cccc2N2CCN(c3ncccn3)CC2)CN1)[C@H]1CCCc2cccnc21 | 55% | 8.04% (active) | 82.7% | 52.9% | 57.6% | 60% | 44.4% | 55.5% | 55.1% | 53.7%
CCOC(=O)C1C(=O)C=C(c2ccc(OC)cc2)CC1c1sc(N(C)Cc2ccccc2)nc1Cl (stereo not given) | 91.5% | 68.4% | 93.4% | 68.3% | 93.9% | 74.4% | 83.6% | 84.7% | 91.2% | 87.6%
COc1ccc(Nc2nc(N)nc3c2CCN(Cc2ccc(OC)cc2OC)C3=O)cc1 | 88.6% | 72.7% | 80.8% | 84.7% | 81.6% | 87.3% | 57.1% | 63.5% | 88.3% | 64.6%
COc1ccc(-c2ccc(C)n2-c2ccc(-c3nc4ccccc4s3)cc2)cc1 | 104% | 91.6% | 108% | 68.4% | 94.7% | 96% | 86.5% | 99.3% | 109% | 103%
CC12CCCC(CC(=O)c3[nH]c4ccccc4c31)C2 (stereo not given) | -15.6% (active) | 11.2% | 36.4% | 37.9% | -21.7% (active) | 63.7% | 15.1% | -19.1% (active) | 66.1% | 3.66% (active)
C=C1C(=O)O[C@H]2[C@H]1CC/C(Cn1cc(CNC(=O)c3cc4ccccc4[nH]3)nn1)=C\CC[C@@]1(C)O[C@@H]21 | 52.2% | 2.12% (active) | 0.0965% (active) | 60.9% | 24.5% | 68.5% | 110% | 6.92% (active) | 61.7% | 57.8%
Cn1ncc2c(Sc3ccc(Cl)cc3)ncnc21 | 83% | 78.1% | 69.9% | 98.6% | 117% | 57.8% | 96.8% | 92.2% | 103% | 103%
CC1CN(c2oc(-c3ccccc3)nc2C#N)CC(C)O1 (stereo not given) | 99.7% | 97.6% | 102% | 101% | 104% | 98.2% | 99.1% | 98.6% | 103% | 99.3%
CCN(CC)CCC(CNc1c2ccc(Cl)cc2nc2ccc(OC)cc12)c1ccccc1 (stereo not given) | -23.3% (active) | -21.8% (active) | -85.1% (active) | -46.1% (active) | -97.7% (active) | 8.46% (active) | -33.2% (active) | -79.6% (active) | -91.1% (active) | -87.9% (active)
COC(OC)c1ccccc1 | 110% | 108% | 99.7% | 97% | 101% | 104% | 112% | 102% | 92.2% | 101%
C=C1CCC[C@]2(C)CCC[C@H](C)[C@@H](OC(C)=O)[C@@H]3OC(=O)C(=C)[C@@H]3C[C@H]1O2 | 85.5% | 61.7% | 97.9% | 70.7% | 70.1% | 88.7% | 80.2% | 88.2% | 74.3% | 83.2%
COc1ccc(Nc2ncccc2C(=O)NCc2cn(Cc3cccc(Oc4ccccc4)c3)nn2)c(OC)c1 | 4.02% (active) | 21.3% | 46.4% | 23.9% | 6.03% (active) | 36.6% | 7.69% (active) | 5.94% (active) | 85.5% | 14.2%
N#Cc1c(-c2ccccc2)cc(-c2ccccc2)n(CC(=O)NO)c1=O | 61% | 6.26% (active) | 66% | 42.8% | 27.9% | 52.5% | 63.5% | 63.9% | 67.5% | 64.8%
CC(=O)c1cc2c(N)c(C(=O)Nc3cccc4c3OCCO4)sc2nc1C | 104% | 74.7% | 101% | 100% | 99.2% | 96.3% | 92.8% | 100% | 99.5% | 94.4%
Clc1cc(Cl)cc(-c2ccc(-c3ccc(/C=N/NC4=NCCN4)cc3)s2)c1 | 23.4% | -1.14% (active) | 98.3% | 61.5% | 60.6% | 76.2% | 93.7% | 84% | 103% | 94.4%
CC1=NC2=CC=CC3=NC(C(Cl)(Cl)Cl)=NC(=N1)N23 | 50.4% | 80.2% | 33.6% | 81.3% | 38% | 78% | 95.6% | 88.9% | 63.9% | 79.3%
COc1ccc(-c2nc(SCCC(C)C)nc(Nc3ccc(F)c(Cl)c3)c2C#N)cc1 | 97.7% | 56.2% | 84.2% | 100% | 101% | 83% | 78% | 70.3% | 103% | 95%
O=C(c1c[nH]c(=O)c(-c2ccccc2)c1)c1ccccc1O | 99.7% | 78.4% | 92.5% | 98.5% | 82.1% | 91.5% | 92.2% | 108% | 85.7% | 105%
CC(=O)OC[C@]12CC[C@H]3[C@@H](C[C@H]4O[C@]45CC=CC(=O)[C@]35C)[C@]1(O)CC[C@@]2(O)[C@@](C)(O)C1CC(C)=C(C)C(=O)O1 (stereo not given in full) | 7.44% (active) | 5.58% (active) | -58.4% (active) | -14.7% (active) | -62.8% (active) | -49.5% (active) | -11.9% (active) | -42.7% (active) | 13.7% | 2.6% (active)
COc1ccc(-c2c(N)n[nH]c2-c2cc(OC)c(OC)c(OC)c2)cc1 | 11% | 19.3% | 39.3% | 28% | -1.72% (active) | 34.9% | 12.8% | 1.66% (active) | 59.2% | 5.82% (active)
CCOC(=O)c1ccc(NC(=O)N2CC(C)OC(C)C2)cc1 (stereo not given) | 111% | 89.9% | 101% | 96.5% | 98.6% | 106% | 98.5% | 95.8% | 106% | 107%
O=C(NS(=O)(=O)c1ccccc1)n1cc(-c2ccncc2)c(-c2ccc(Cl)c(O)c2)n1 | 104% | 88.9% | 27.6% | 112% | 107% | 97.7% | 107% | 97.6% | 91.6% | 34.2%
CC(C)(C)n1cc(-c2ccnc(NCCCNS(=O)(=O)c3ccccc3)c2)c(-c2cccc(O)c2)n1 | 55.1% | 4.86% (active) | 44% | 38.6% | 52.8% | 50.8% | 35.1% | 38.3% | 47.2% | 34.1%
COc1ccc(-c2cn(-c3cccc(C(=O)/C=C/c4cc(OC)c(OC)c(OC)c4)c3)c(=O)[nH]2)cc1OC | 98.6% | 50.7% | 86% | 72.1% | 65.8% | 65.8% | 96.5% | 76.5% | 80.1% | 80.1%
Cc1ccc(N2CCN(C(C)C(N)=O)CC2)cc1 (stereo not given) | 116% | 114% | 107% | 102% | 111% | 100% | 103% | 110% | 127% | 99.2%
